# Compound activity as filed in PubChem.
# Luc counter: counter-screen: inhibitors of Kinase-Glo firefly luciferase; Q27757; Kinase-Glo luciferase, ATP luminescence, 8 min; Potency, µM (titrated, usually from 38.3 µM), inactives show at the highest dose activity change, negative = inhibition, hits mostly inhibitors; 0.28% of 200,000 active; further: on the % scale 0 is the no-effect control and ±100 the full control effect; nearly all actives have a fitted effect of over 60% in size
#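 Compound is pinned into ATP-containing buffer (10 uM ATP, imidazole pH 7.2, 7 mM MgCl2). Kinase-Glo luciferase reagent is then added. Light output is recorded following an 8-min room-temperature incubation.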
# ELG1 genotox: genotoxicity induction in ELG1-luciferase HEK293T cells; HEK293T ELG1-luciferase reporter, luminescence, 16 h; Potency, µM (titrated, usually from 46 µM), inactives show at the highest dose activity change, positive = activation, hits mostly activators; 1.3% of 330,000 active; further: % of control where 0% means no effect; nearly all actives have a fitted effect of over 60% in size
#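 Luminescence read-out: rising ELG1-luciferase signal, reflecting elevated ELG1 protein under genetic stress, flags genotoxic compounds. Cells were treated for 16 hr at 37 °C before ONE-Glo detection.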
# FLuc modulator: counter-screen for miR-21 project: firefly luciferase inhibitors or activators | P08659 | AID 588342 | 6.9% of 360,000 active | Potency, µM (doses to about 57.5 µM), for the others: at the top dose activity change, negative = inhibition, most hits filed as inhibitors | purified FLuc, Km substrates, luminescence inhibition;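 further: plate controls were vehicle for no effect and reference inhibitor for full effect; nearly all actives have a fitted effect of over 55% in size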
# Target sequence (P08659 whole entry, looked up): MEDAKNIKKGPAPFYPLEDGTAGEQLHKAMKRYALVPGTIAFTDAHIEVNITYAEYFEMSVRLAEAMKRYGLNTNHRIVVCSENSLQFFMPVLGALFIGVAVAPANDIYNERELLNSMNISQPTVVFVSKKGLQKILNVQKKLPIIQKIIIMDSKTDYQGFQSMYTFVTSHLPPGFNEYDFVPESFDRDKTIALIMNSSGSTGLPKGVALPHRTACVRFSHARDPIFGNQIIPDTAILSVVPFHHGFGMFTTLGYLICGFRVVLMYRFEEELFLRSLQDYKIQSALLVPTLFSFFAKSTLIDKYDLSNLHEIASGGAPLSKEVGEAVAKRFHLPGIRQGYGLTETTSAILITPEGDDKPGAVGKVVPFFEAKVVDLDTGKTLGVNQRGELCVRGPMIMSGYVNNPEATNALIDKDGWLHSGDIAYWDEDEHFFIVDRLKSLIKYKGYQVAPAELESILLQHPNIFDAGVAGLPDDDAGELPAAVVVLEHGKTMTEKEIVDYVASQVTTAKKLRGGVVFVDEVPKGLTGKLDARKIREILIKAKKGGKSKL
#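 Purified P. pyralis luciferase (10nM final) with 10uM D-luciferin and 10uM ATP (Km levels) in 50mM Tris acetate pH 7.5, 10mM Mg acetate, 0.01% Tween-20, 0.05% BSA; qHTS 6-point titration, ~60 µM downward; luminescence read.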
# SMN2 splice enh: SMN2 splice variant enhancement; HEK293 SMN2-luciferase splicing reporter, luminescence, 30-36 h; Potency, µM (series often up to 46.1 µM), for the others: at the top dose activity change, positive = activation, actives largely listed as activators; 2.8% of 210,000 active; AID 1458; further: % of control where 0% means no effect; nearly all actives have a fitted effect of over 55% in size
#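 qHTS luciferase splicing reporter: luminescence rises when SMN2 exon 7 is included in transfected HEK293 cells. Compound exposure lasted 30-36 h at 37C, with 4.5 mM final sodium butyrate as control, followed by a ONE-Glo read.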
# NPC1 prom act: NPC1 promoter activation; Huh7 NPC1 promoter luciferase reporter, 24 h; Potency, µM (series often up to 9.22 µM), inactives show at the top dose activation, hits mostly activators; 2.4% of 320,000 active; further: % of control where 0% means no effect; nearly all actives have a fitted effect of over 60% in size
#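 Stably transfected Huh7 (NPC1 promoter→luciferase), 1500 cells/well in Opti-MEM + 10% FBS, 2 h settle, then compound 24 h at 37 °C. Luminescence after 10 min with Amplite reagent.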
# Rab9 promoter act: activates the Rab9 promoter; Huh7 Rab9 promoter-luciferase reporter, luminescence, 24 h; Potency, µM (titrated, usually from 9.22 µM), for the others: at the highest dose activation, negative = inhibition, usual class: activators; 2.8% of 320,000 active; AID 485297; further: % of control where 0% means no effect; nearly all actives have a fitted effect of over 60% in size
#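 Cells were plated at 1500 per well in reduced-serum medium with 10% FBS and left 2 h. Compound in DMSO was then added for 24 h at 37 °C. Reporter signal was read by luminescence after 10 min with luciferase detection reagent.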
# * marks the source's active call; other numbers are inactive results; ? = inconclusive; / = no result shown; [ ] = another dose, or the depositor's remark. Sampled rows, rich in hits. Any-hit rate of the full collection: about 7.5%. The call rests on the fitted dose curve; in most records, active means well fitted curve in the direction sought with a large enough effect; inconclusive means small, poorly fitted or top-dose-only effect, or another doubt; inactive means no such curve, though single readings can be large; an effect the other way counts as inactive or inconclusive. Potency means the concentration at half of the fitted maximal effect.
SMILES,Luc counter,ELG1 genotox,FLuc modulator,SMN2 splice enh,NPC1 prom act,Rab9 promoter act
CCOc1ccc(/C=C2\SC(=S)NC2=O)cc1OC,-1.5%,11.8%,12µM*,/,5.1%,0.3%
Nc1ccc(Cl)cc1Cl,/,/,/,2.8%,/,/
Cc1cc(C(=O)C(C)OC(=O)c2ccc(NC(=O)CC#N)cc2)c(C)n1-c1ccccc1 (stereo unspecified),/,29.5%,16.9µM*,/,0.6%,-3.3%
CCOC(=O)C1=C(COC(=O)Cc2c(F)cccc2Cl)NC(=O)NC1C (stereo unspecified),/,-2.4%,-3.5%,/,-1.5%,-3.1%
Cc1cc(C(=O)Nc2cccc3ccccc23)c(C)o1,/,3.3%,-16.3%,/,-6.4%,-4.2%
CN1CCN(S(=O)(=O)c2cccc(C(=O)NCc3ccccc3Cl)c2)CC1,1.6%,1.1%,6.7%,-8.2%,-2.2%,2.1%
Cc1ccc(C(=O)O/N=C/C2=C(Cl)c3ccccc3CC2)cc1,18.2%,0.3%,23.9µM*,-18.0%,-3.3%,1.1%
O=C(c1ccc(F)cc1)c1ccc(N2CCCCC2)cc1,/,?,6.75µM*,/,2.82µM*,2.51µM*
O=C(COC(=O)c1cccc(F)c1)Nc1ccc2c(c1)OCCO2,/,6.2%,1.9µM*,/,3.3%,9.5%
Cc1c(Cl)cccc1NC(=O)c1ccco1,/,6.7%,3.3%,/,-4.5%,14.3%
Cc1c(Cl)cccc1NC(=O)c1cc(-c2ccc3c(c2)OCO3)on1,/,/,-0.6%,-2.7%,/,/
Fc1ccc(C2=CC(c3cccs3)n3nnnc3N2)cc1 (stereo unspecified),/,5.1%,-1.5%,/,-2.2%,8.5%
COc1ccc(-c2nc(SCC(=O)Nc3cccc(S(N)(=O)=O)c3)n[nH]2)cc1,/,12.5%,1.69µM*,/,22.5%,24.8%
CCOC(=O)c1c(N)sc(-c2ccccc2)c1C,-2.4%,?,16.9µM*,14.5%,-1.6%,2.1%
CCn1nc(NC(=O)C2CCCO2)c2cc3cc(C)ccc3nc21 (stereo unspecified),0.7%,14.9%,16.9µM*,?,28.7%,?
Cc1no[n+]([O-])c1COc1ccc(/C=C2\NC(=S)NC2=O)cc1,3.2%,15.6%,-8.3%,-10.9%,0.3%,-4.0%
COc1cccc(N2CCN(C(=O)C3CCC(CNS(=O)(=O)c4ccc(Br)s4)CC3)CC2)c1 (stereo unspecified),/,/,-7.1%,-11.1%,/,/
O=C(/C=C\NCC(=O)c1ccccc1)c1ccc(F)cc1,-1.1%,10.0%,13.5µM*,-14.4%,19.7%,25.6%
O=C(Nc1ccc(F)cc1)Nc1cccnc1,/,0.8%,16.9µM*,/,10.3%,4.3%
COc1ccc(NC(=O)c2cc3ccccc3oc2=O)c(OC)c1,/,?,?,/,2.82µM*,2.82µM*
N#C/C(=C/c1ccc(N2CCCCC2)o1)c1cccc(F)c1,-4.5%,3.66µM*,2.13µM*,22.1%,-2.4%,6.3%
O=C(NCCc1ccccn1)c1cc2ccccc2o1,/,?,?,/,3.55µM*,?
CSc1ncccc1C(=O)Nc1ccncc1,/,1.6%,3.3%,/,12.3%,-5.2%
Nc1nc(CN2CCN(Cc3ccccc3)CC2)nc(Nc2ccccc2)n1,-1.9%,-3.2%,-4.1%,-5.0%,0.1%,-4.8%
O=c1nc(Nc2cccc(Cl)c2)oc2cc(Cl)oc(=O)c12,/,5.8%,13.5µM*,/,17.7%,-1.9%
C#CC(C)(CC)NC(=O)Cn1nnc(-c2ccc(OCc3ccccc3Cl)cc2)n1 (stereo unspecified),/,/,-18.5%,-19.4%,/,/
C/C(=N\NC(=O)c1cccs1)c1ccc2ccccc2c1,/,8.5%,-16.1%,/,?,?
O=C1OCCN/C1=C\C(=O)c1ccc(Cl)cc1,/,-6.1%,23.9µM*,/,-2.0%,-7.1%
COc1ccccc1/C=C\C=N\NC(=O)c1ccco1,3.6%,?,?,23.2%,20.4%,?
